Assay [1] is described as follows: Primary qHTS for inhibitors of nuclear receptor binding SET domain protein 2 (NSD2) in an RCH-ACV wild type WT cells (2C) (AID 1645877). Further: nearly all actives have a fitted effect of over 70% in size. Further: potency means the concentration at half of the fitted maximal effect. A general note: Quantitative high-throughput screening tests each substance at several concentrations.
Assay [2] concerns the target Catechol O-methyltransferase (Homo sapiens) (UniProt P21964). The assay is described as follows: Confirmatory Screen for Target Class Profiling of Small Molecule Inhibitors of Methyltransferases (AID 1745852; calls by dose curve; further: potency means the concentration at half of the fitted maximal effect; on activity change, negative = inhibition: on the % scale 0 is the no-effect control and ±100 the full control effect). Particulars: MTase-Glo luminescence, SAH detection, recombinant enzyme; measured here: COMT max response; stronger effect = lower value.
In assay [3] the target is Guanidinoacetate N-methyltransferase (Homo sapiens) (UniProt Q14353). The assay is described as above. Particulars: activity change, negative = inhibition: at 57.3 µM (top of the series) unless noted.
In assay [4] the target is Nicotinamide N-methyltransferase (Homo sapiens) (UniProt P40261). Described as above. Particulars: MTase-Glo luminescence, SAH detection, recombinant enzyme; measured here: NNMT max response; stronger effect = lower value.
Chain of Nicotinamide N-methyltransferase (Homo sapiens) (P40261 whole entry, looked up): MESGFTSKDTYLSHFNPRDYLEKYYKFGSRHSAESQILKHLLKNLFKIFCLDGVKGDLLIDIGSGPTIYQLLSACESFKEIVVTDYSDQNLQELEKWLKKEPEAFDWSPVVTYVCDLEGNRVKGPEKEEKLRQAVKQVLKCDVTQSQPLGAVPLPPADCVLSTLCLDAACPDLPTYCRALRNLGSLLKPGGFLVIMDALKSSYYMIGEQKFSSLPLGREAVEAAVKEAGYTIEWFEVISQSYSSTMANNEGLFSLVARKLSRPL
Assay [5] concerns the target Phenylethanolamine N-methyltransferase (Homo sapiens) (UniProt P11086). The assay is described as above. As to conditions: MTase-Glo luminescence, SAH detection, recombinant enzyme; measured here: PNMT max response; stronger effect = lower value.
In assay [6] the target is Glutathione peroxidase 1 (Homo sapiens) (UniProt P07203). The assay is described as follows: Primary qHTS Assay for Inhibitors of Recombinant Selenoprotein Glutathione Peroxidase 1 (GPX1) (AID 1845191). Further: nearly all actives have a fitted effect of over 65% in size. In a few lines:
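GPX1 10 nM, GR 100 nM, GSH 1 mM, NADPH 0.5 mM, CHP 0.5 mM (final). 30-min cpd preincubation, RT. Ex340/Em450 read t=0, t=15 min.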

Assay [7] concerns the target Phospholipid hydroperoxide glutathione peroxidase GPX4 (Homo sapiens) (UniProt P36969). Kind of assay: Primary qHTS Assay for Inhibitors of Recombinant Selenoprotein Glutathione Peroxidase 4 (GPX4) (AID 1845192). Further: nearly all actives have a fitted effect of over 65% in size. Further: potency means the concentration at half of the fitted maximal effect. On activity change, negative = inhibition: on the % scale 0 is the no-effect control and ±100 the full control effect. The method in brief: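 qHTS, GR-coupled: GPX4 200 nM + cpd 30 min RT → GSH 1 mM, NADPH 0.5 mM, GR 100 nM → CHP 0.5 mM start; fluor 340/450 at t0 and t15 min; no-enzyme wells as control.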

Assay [8] addresses Luciferin 4-monooxygenase (Photinus pyralis) (UniProt P08659). The assay is described as follows: Primary firefly luciferase (FLuc) qHTS assay for identification of artifact compounds. (AID 1845220). Further: nearly all actives have a fitted effect of over 60% in size. Further: potency means the concentration at half of the fitted maximal effect.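 On activity change, negative = inhibition: plate controls were DMSO vehicle for no effect and no enzyme for full effect.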 The method in brief:
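qHTS, 15 min compound preincubation with substrate (10 uM luciferin, 10 uM ATP) at RT, then 10 nM FLuc; 5 min; luminescence; % inhibition vs no-enzyme/DMSO controls, 4-parameter Hill fit.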

For assay [9], the system named is Nanoluciferase (engineered Oplophorus gracilirostris luciferase). Kind of assay: Primary Nanoluciferase (NLuc) qHTS assay for identification of artifact compounds. (AID 1845222). Further: potency means the concentration at half of the fitted maximal effect. In a few lines: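 Luminescence read-out of secreted NLuc in S16 cell conditioned medium (1:55); compounds tested with 15 min RT preincubation, then Nano-Glo substrate 1:100, 5 min. % inhibition vs no-enzyme and DMSO controls, 4-parameter Hill fit.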

The nature of assay [10]: Primary redox qHTS assay for identification of artifact compounds. (AID 1845223).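 Further: 0% = DMSO and 100% = reference compound.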 The method in brief: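 Redox-cycling detection via DTT (250 uM final) oxidation coupled to Amplex Red (25 uM)/HRP (250 mU/mL) in HBSS. 15 min preincubation plus 30 min after DTT, room temperature. Ex/Em 525/598 nm; 4-parameter Hill fit against DMSO and 10 uM DA3003.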
The nature of assay [11]: Primary fluorescence-based thiol-reactive (MSTI) qHTS assay for identification of artifact compounds. (AID 1845221). Further: nearly all actives have a fitted effect of over 65% in size. Further: potency means the concentration at half of the fitted maximal effect. In a few lines:
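Thiol-reactive compounds detected by quenching of 4 uM MSTI fluorescence (525/598 nm) after 1 h room-temperature dark incubation in PBS pH 7.4, 2% DMSO. qHTS titration; percent inhibition Hill-fitted against Acetyl-MSTI/MSTI controls.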

Several values for one entry are separate records, joined by “and”; a condition that tells them apart may be missing. Equal entries are not always repeated. Results filed as inconclusive are left out. Activity calls are given as the source filed them. Unless noted, the call rests on the fitted dose curve; in most records, active means well fitted curve in the direction sought with a large enough effect; inconclusive means small, poorly fitted or top-dose-only effect, or another doubt; inactive means no such curve, though single readings can be large; an effect the other way counts as inactive or inconclusive.

Chain of Phospholipid hydroperoxide glutathione peroxidase GPX4 (Homo sapiens) (P36969 whole entry, looked up): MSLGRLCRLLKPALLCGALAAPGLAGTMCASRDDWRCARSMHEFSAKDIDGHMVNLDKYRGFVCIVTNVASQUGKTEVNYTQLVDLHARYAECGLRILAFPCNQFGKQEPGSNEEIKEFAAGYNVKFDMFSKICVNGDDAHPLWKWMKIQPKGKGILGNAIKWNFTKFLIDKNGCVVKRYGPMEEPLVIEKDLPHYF
Chain of Glutathione peroxidase 1 (Homo sapiens) (P07203 whole entry, looked up): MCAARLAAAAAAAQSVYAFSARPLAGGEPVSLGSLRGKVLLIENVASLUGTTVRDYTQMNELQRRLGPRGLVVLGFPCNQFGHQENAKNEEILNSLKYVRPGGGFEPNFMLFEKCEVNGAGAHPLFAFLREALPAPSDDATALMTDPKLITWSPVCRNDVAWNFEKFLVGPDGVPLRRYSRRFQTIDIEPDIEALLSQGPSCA
Chain of Catechol O-methyltransferase (Homo sapiens) (P21964 whole entry, looked up): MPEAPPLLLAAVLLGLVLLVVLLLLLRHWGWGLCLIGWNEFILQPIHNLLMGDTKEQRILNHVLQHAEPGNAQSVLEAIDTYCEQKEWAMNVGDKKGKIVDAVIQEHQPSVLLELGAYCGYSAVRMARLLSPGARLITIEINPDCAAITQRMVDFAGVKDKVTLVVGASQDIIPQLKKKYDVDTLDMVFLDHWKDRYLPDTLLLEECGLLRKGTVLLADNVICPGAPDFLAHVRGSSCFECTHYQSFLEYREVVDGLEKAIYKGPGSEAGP
Chain of Phenylethanolamine N-methyltransferase (Homo sapiens) (P11086 whole entry, looked up): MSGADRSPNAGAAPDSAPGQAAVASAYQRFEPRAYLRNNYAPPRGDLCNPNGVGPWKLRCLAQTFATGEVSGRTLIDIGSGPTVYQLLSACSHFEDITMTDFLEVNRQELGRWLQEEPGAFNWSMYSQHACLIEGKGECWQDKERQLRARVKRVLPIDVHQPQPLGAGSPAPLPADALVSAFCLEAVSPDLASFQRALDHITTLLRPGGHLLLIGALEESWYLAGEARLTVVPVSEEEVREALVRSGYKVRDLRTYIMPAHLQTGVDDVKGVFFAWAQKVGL

With `COc1ccc(-c2cnc3ccc(NCc4ccc(S(N)(=O)=O)cc4)nn23)cc1OC`, the results for the Potency in [1] and in assay [3] were 7.28 µM (active) and 38.3 µM (active), respectively. For the same molecule, the figures for the activity in assay [2], in assay [4] and in assay [5] were -34.5%, -24.2% and -27.8%, respectively. Further, the Potency entry in assay [6], in assay [7], in assay [8], in assay [9] and in assay [10] was “inactive” in each case.
For the molecule `c1cn2cc(-c3ccc4cn[nH]c4c3)nc(Nc3ccc(N4CCOCC4)cc3)c2n1`, the values for the Potency in [1], in assay [3] and in assay [8] were 0.409 µM (active), 21.5 µM (active) and 0.0536 µM (active), respectively. In addition, the activity in assay [2] was -53.7%; in [4], -49.6%; in assay [5] it was -53.5%. In addition, the Potency result in assay [6], in [7], in assay [9] and in assay [10] was “inactive” in each case.
As for `O=C(O)/C=C/c1ccc(-c2ccc(O)c(C34CC5CC(CC(C5)C3)C4)c2)cc1`, in [1], the Potency was 0.145 µM (active). The figures for the activity in [2], in [4] and in assay [5] were 0.235%, -84% and -0.0074%, respectively. In addition, the activity change, negative = inhibition in assay [3] was found to be 1.42%. The Potency result in [7], in assay [8], in assay [11], in assay [9] and in [10] was “inactive” throughout.
As for `Cc1nc([C@](C)(O)CO)sc1-c1cnc(N)c(O[C@H](C)c2cc(F)ccc2-n2nccn2)c1`, the Potency in assay [1] is 13.2 µM (active). Besides, the activity in [2] was -59.6%; in assay [4], -12.8%; in assay [5], -10.9%. In assay [3], the activity change, negative = inhibition is -0.524%. In addition, the Potency result in [7], in assay [8], in [11] and in assay [9] was “inactive” throughout.
`CN(C)c1nc(NC2CCC(NC(=O)c3ccc(F)c(F)c3)CC2)nc2ccccc12` (stereo not drawn): in [1], the Potency was 6.49 µM (active). The activity in assay [2] was -11.9%; in [4], -27.9%; in [5], -21.7%. For the same molecule, the activity change, negative = inhibition in assay [3] was found to be 0.153%. Moreover, the Potency result in assay [7], in assay [8], in [11], in assay [9] and in assay [10] was “inactive” throughout.
Take `CC1(C)CC[C@]2(C(=O)O[C@@H]3O[C@H](CO)[C@@H](O)[C@H](O)[C@H]3O)CC[C@]3(C)C(=CCC4[C@@]5(C)C[C@@H](O)[C@H](O)[C@@](C)(CO)C5CC[C@]43C)C2[C@@H]1O` (stereo partly drawn): the Potency result in assay [1], in assay [6], in assay [7], in assay [8], in assay [9] and in [10] was “inactive” in each case. For the same molecule, the activity was -79.9% in assay [2], -4% in assay [4] and -1.38% in assay [5]. In [3], the activity change, negative = inhibition is -0.535% [at 19.1 µM]. For the same molecule, the Potency in assay [11] was 3.16 µM (active).
Regarding `NC(=O)c1cnc(NCCc2ccc(O)c(Cl)c2)nc1NCc1ccccc1`, the Potency in [1] was 1.15 µM (active); in assay [3], 27.1 µM (active). For the same molecule, the activity in assay [2] is -29%; in assay [4], -78.6%; in [5], -25.9%. Further, the Potency result in assay [6], in assay [7], in assay [8], in assay [11], in assay [9] and in [10] was “inactive” throughout.
Regarding `COC(=O)C1=C2Nc3ccccc3C23CCN2CCCC(C(C)O)(C1)C23` (stereo not drawn), the Potency result in assay [1], in assay [6], in assay [7], in assay [8] and in assay [9] was “inactive” in each case. In addition, the activity in [2] was -1.85%; in assay [4], 2.66%; in assay [5] it was -1.29%. Further, the activity change, negative = inhibition in assay [3] was 0%.
For `CC1CCC2(CO)C(C(=O)O)=CCCC2C1(C)CCc1ccoc1` (stereo not drawn), the Potency result in [1], in assay [7], in assay [8], in assay [11] and in assay [9] was “inactive” each time. Further, the activity in assay [2] is -92.5%; in [4], 1.37%; in assay [5], 1.68%. Moreover, the activity change, negative = inhibition in assay [3] was found to be 0%.
`N#Cc1ccc2[nH]cc(CCCCN3CCN(c4ccc5oc(C(N)=O)cc5c4)CC3)c2c1`: the Potency in [1] is 16.3 µM (active). In addition, the activity in [2] was -8.1%; in [4], -49.2%; in [5], -11.6%. The activity change, negative = inhibition in assay [3] is -4.3%. Further, the Potency result in assay [6], in [7], in [8], in assay [11], in [9] and in assay [10] was “inactive” in each case.
Turning to `CCS(=O)(=O)N1CCN(c2ccc(Nc3ncc(C(N)=O)c(NC4CC4)n3)cc2)CC1`, the Potency in assay [1] is 258 nM (active) and 417 nM (active); in assay [11], 2.99 µM (active). In addition, the activity in [2] was -6.02%; in assay [4] it was -70.8%; in assay [5] it was -8.46%. For the same molecule, in [3], the activity change, negative = inhibition is 0%. Besides, the Potency entry in assay [6], in assay [7], in assay [9] and in assay [10] was “inactive” in each case.
With `NCCCNc1ccc(Nc2nccc(Nc3cc(C4CC4)[nH]n3)n2)cc1`, the Potency was 0.515 µM (active) in assay [1] and 27.1 µM (active) in assay [3]. Besides, the values for the activity in [2], in [4] and in assay [5] were -13.5%, -57.6% and -35.6%, respectively. For the same molecule, the Potency entry in [6], in assay [7], in assay [8], in assay [9] and in assay [10] was “inactive” in each case.
For `CC(C)c1nc(-c2ccc(NC(=O)Nc3cccc(C(F)(F)F)c3)c3ccccc23)c2c(N)nccn12`, the Potency in assay [1] was 1.45 µM (active). The activity in assay [2] is -5.14%; in [4], -2.22%; in assay [5], -6.27%. The activity change, negative = inhibition in assay [3] was -2.79%. Also, the Potency result in [6], in [7], in assay [8], in assay [9] and in [10] was “inactive” in each case.
For the molecule `C[C@]12C[C@@H](O)[C@@H]3C[C@@]1(O[C@@H]1O[C@H](CO)[C@@H](O)[C@H](O)[C@H]1O)[C@]3(COC(=O)c1ccccc1)C(=O)O2`, the Potency entry in [1], in [6], in assay [7], in assay [9] and in [10] was “inactive” throughout. The activity was -66.1% in assay [2], 0% in assay [4] and 6.78% in assay [5]. The activity change, negative = inhibition in assay [3] is 0.459% [at 29.8 µM]. In addition, the Potency in assay [11] was 13 µM (active).
Regarding `CCc1c(-c2ccccc2)c(-c2ccccc2)nn1-c1ccccc1-c1cccc(OCC(=O)O)c1`, the Potency entry in [1], in assay [6], in assay [8], in assay [11] and in [10] was “inactive” in each case. Also, the activity in assay [2] was -1.93%; in [4], -56%; in assay [5], -7.07%. The activity change, negative = inhibition in assay [3] was determined as 0%. The Potency in assay [9] was 0.269 µM (active).
As for `CN(CCc1ccc(Nc2ncc(-c3cccnc3)s2)cc1)Cc1ccccc1`, in [1], the Potency is 9.16 µM (active). The activity in assay [2] is -0.695%; in assay [4], -47.4%; in [5] it was -13.5%. The activity change, negative = inhibition in [3] is 0%. Besides, the Potency result in assay [7], in assay [8] and in assay [9] was “inactive” throughout.
As for `CC(C)c1c2cc(-c3ccnc(NC4CCC(NC5CCOCC5)CC4)n3)ccc2nn1C` (stereo not drawn), the Potency in [1] is 129 nM (active) and 93.4 nM (active); in [3], 38.3 µM (active); in assay [7] it was 9.04 µM (active). Moreover, the figures for the activity in assay [2], in assay [4] and in assay [5] were -27.8%, -14.6% and -25.7%, respectively. Moreover, the Potency result in assay [8], in [11], in assay [9] and in assay [10] was “inactive” in each case.

Values taken from PubChem BioAssay (NCATS).
